# Experimental data reported in PubChem BioAssay (Tox21).
# Several values for one entry are separate records, joined by “and”; a condition that tells them apart may be missing. Equal entries are not always repeated. Inconclusive results are not listed. Entries that show only a call come without a potency. Activity calls are given as the source filed them. Unless noted, calls follow the shape of the dose curve; as a rule, active = well fitted curve in the direction sought with a large enough effect in the repeat runs; inconclusive = weak or mixed curves; inactive = no such curve, though single readings can be large; an effect the other way counts as inactive or inconclusive.
# Key:
# [1] = qHTS assay for small molecules that induce genotoxicity in human embryonic kidney cells expressing luciferase-tagged ATAD5 (AID 651632); also: nearly all actives have a fitted effect of over 15% in size
# How it was run: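 Concentration-response screen for ATAD5 upregulation in HEK293T luciferase reporter cells; 16 hr treatment at 37C, then luminescence after 30 min with Amplite at room temperature.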
# [2] = qHTS assay for small molecule agonists of the p53 signaling pathway - cell viability (AID 651633; calls by dose curve; also: nearly all actives have a fitted effect of over 30% in size; also: potency is read from the fitted curve at half-maximal effect)
# How it was run: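 p53RE-bla cells, seeded at 4,000 per well and rested 5 h at 37 C/5% CO2, received compounds in DMSO for 16 h at 37 C. CellTiter-Glo was then added, and luminescence was read after 30 min at room temperature to gauge cytotoxicity.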
# [3] = qHTS assay for small molecules that induce genotoxicity in human embryonic kidney cells expressing luciferase-tagged ATAD5 - cell viability (AID 651634; calls by dose curve; also: nearly all actives have a fitted effect of over 25% in size; also: potency is read from the fitted curve at half-maximal effect)
# How it was run: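 15.5 hr compound or vehicle exposure of HEK293T cells expressing luciferase-tagged ATAD5 at 37C; live-cell protease activity is read by fluorescence after 30 min of CellTiter-Fluor.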
# [4] = qHTS assay for small molecule disruptors of the mitochondrial membrane potential - cell viability (AID 720634; calls by dose curve;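 also: human HepG2 liver cancer cells; nearly all actives have a fitted effect of over 20% in size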)
# How it was run: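 In this qHTS format, HepG2 cells plated overnight were pinned with compound, incubated 1 hr, and assayed for ATP luminescence with CellTiter-Glo after m-MPI dye addition.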
# [5] = qHTS assay to test for compound auto fluorescence at 590 nm (red) in HepG2 cells (AID 720674)
# How it was run: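 Intrinsic compound fluorescence in the red window (Ex/Em 540/590 nm) is measured in attached HepG2 cells exposed for 1 hr, DMSO vehicle as baseline, benchmarked to Rose Bengal sodium.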
# [6] = qHTS assay to test for compound auto fluorescence at 535 nm (green) in HepG2 cells (AID 720675)
# [7] = qHTS assay to test for compound auto fluorescence at 460 nm (blue) in HEK293 cells (AID 720678)
# How it was run: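 Intrinsic compound fluorescence is recorded in live HEK293 cultures after overnight incubation at 37C, 5% CO2, using excitation 405 nm and emission 460 nm. Values are referenced to triamterene.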
# [8] = qHTS assay to test for compound auto fluorescence at 590 nm (red) in HEK293 cells (AID 720679)
# How it was run: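 Red autofluorescence, HEK293 cells: 2,000 cells/well; attach 4-5 hr 37C; add 23 nL cpd or DMSO; incubate o/n 37C 5% CO2; read Ex540/Em590; Rose Bengal sodium reference.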
# [9] = qHTS assay to test for compound auto fluorescence at 535 nm (green) in HEK293 cells (AID 720680)
# [10] = qHTS assay to test for compound auto fluorescence at 460 nm (blue) in HEK293 cell free culture (AID 720681)
# How it was run: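 Test compounds were pinned into cell-free culture medium (DMEM with 10% FBS) and fluorescence was read directly at Ex/Em 405/460 nm. Signals were expressed as fluorescence equivalents of triamterene, with DMSO vehicle as control.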
# [11] = qHTS assay to test for compound auto fluorescence at 535 nm (green) in HEK293 cell free culture (AID 720682)
# How it was run: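 Green-label autofluorescence (485 nm excitation, 535 nm emission) measured on compound added to cell-free culture medium (DMEM, 10% FBS). Output is expressed relative to fluorescein.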
# [12] = qHTS assay to test for compound auto fluorescence at 590 nm (red) in HEK293 cell free culture (AID 720683)
# How it was run: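 Tox21 10K library compounds were pinned into cell-free DMEM with 10% FBS and fluorescence was read at excitation 540 nm. Activity is expressed as Rose Bengal sodium equivalency.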
# [13] = qHTS assay to test for compound auto fluorescence at 590 nm (red) in HepG2 cell free culture (AID 720684)
# How it was run: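 Ex 540 / Em 590 nm read of compound in cell-free MEM (10% FBS). Rose Bengal sodium reference.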
# [14] = qHTS assay to test for compound auto fluorescence at 460 nm (blue) in HepG2 cell free culture (AID 720685)
# How it was run: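 Cell-free plates of MEM plus 10% FBS received 23 nL compound or DMSO vehicle; blue-channel (405/460 nm) intensity scored against triamterene as reference fluorophore.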
# [15] = qHTS assay to test for compound auto fluorescence at 535 nm (green) in HepG2 cell free culture (AID 720686)
# [16] = target: Glucocorticoid receptor (Homo sapiens) (UniProt P04150); assay: qHTS assay to identify small molecule agonists of the glucocorticoid receptor (GR) signaling pathway (AID 720691; active = well fitted activation curve with a large enough effect in the signal ratio in the repeat runs, not every such curve was filed as active; the % refers to the signal ratio); conditions: GR-bla HeLa, beta-lactamase reporter ratio, 18 h; activation: at 62.4 µM (top of the series) unless noted
# How it was run: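 Measures GR pathway activation through a GRE-beta-lactamase reporter stably integrated in HeLa cells, with 18 h compound treatment at 37 C and fluorescence detection using a FRET substrate.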
# [17] = target: Glucocorticoid receptor (Homo sapiens) (UniProt P04150); assay: qHTS assay to identify small molecule antagonists of the glucocorticoid receptor (GR) signaling pathway (AID 720692; active = well fitted inhibition curve with a large enough effect in the signal ratio in the repeat runs, not every such curve was filed as active; the % refers to the signal ratio; also: potency is read from the fitted curve at half-maximal effect)
# How it was run: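 Tox21 10K library screened in concentration-response for blockade of dexamethasone (5 nM final)-induced GRE-bla reporter activity in HeLa cells; 18 h treatment, fluorescence read.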
# [18] = qHTS assay for small molecule agonists of the p53 signaling pathway (AID 651631; calls by dose curve; also: nearly all actives have a fitted effect of over 15% in size)
# How it was run: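 HCT-116 cells carrying a beta-lactamase reporter under p53 response elements were dosed with compound for 16 h at 37 °C. LiveBLAzer B/G FRET substrate was then added for 2 h at room temperature, and fluorescence intensity was read to detect pathway agonism.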
# [19] = qHTS assay for small molecule disruptors of the mitochondrial membrane potential (AID 720635)
# How it was run: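 HepG2 cells (2,000/well) attached overnight at 37C, then took compound for 1 hr at 37C, 5% CO2. Mito-MPS dye was added for 30 min; fluorescence was read at 490/535 nm (monomers) and 540/590 nm (aggregates).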
# [20] = qHTS assay to test for compound auto fluorescence at 460 nm (blue) in HepG2 cells (AID 720687)
# How it was run: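 Cells (2,000/well in MEM with 10% FBS) attached overnight at 37 C, then were exposed to compound or DMSO for 1 hr at 37 C, 5% CO2. Fluorescence read at Ex/Em 405/460 nm, expressed as triamterene-equivalent signal.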
# Glucocorticoid receptor (Homo sapiens), sequence (P04150 whole entry, looked up): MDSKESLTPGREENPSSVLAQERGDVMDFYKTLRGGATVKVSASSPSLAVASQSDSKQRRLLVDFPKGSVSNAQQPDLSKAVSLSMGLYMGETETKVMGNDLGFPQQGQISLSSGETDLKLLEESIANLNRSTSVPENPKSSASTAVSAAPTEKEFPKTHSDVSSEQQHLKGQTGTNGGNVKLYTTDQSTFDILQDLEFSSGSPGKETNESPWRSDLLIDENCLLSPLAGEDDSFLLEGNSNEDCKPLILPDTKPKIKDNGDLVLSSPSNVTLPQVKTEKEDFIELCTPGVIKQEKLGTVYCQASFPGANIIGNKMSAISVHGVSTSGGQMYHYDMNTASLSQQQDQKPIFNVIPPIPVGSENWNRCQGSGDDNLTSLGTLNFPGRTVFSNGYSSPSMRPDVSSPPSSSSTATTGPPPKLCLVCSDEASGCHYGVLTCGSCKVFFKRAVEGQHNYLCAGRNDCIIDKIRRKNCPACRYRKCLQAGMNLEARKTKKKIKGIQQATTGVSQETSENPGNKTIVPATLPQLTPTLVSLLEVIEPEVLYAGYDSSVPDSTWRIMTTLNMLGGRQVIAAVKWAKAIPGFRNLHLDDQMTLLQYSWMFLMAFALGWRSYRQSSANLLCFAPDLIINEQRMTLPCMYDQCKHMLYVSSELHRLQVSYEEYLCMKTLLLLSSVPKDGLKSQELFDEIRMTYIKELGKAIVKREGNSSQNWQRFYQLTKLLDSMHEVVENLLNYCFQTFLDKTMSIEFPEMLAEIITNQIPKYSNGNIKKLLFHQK
Structure (SMILES),Potency [1],Potency [2],Potency [3],Potency [4],outcome [5],outcome [6],Potency [7],outcome [8],outcome [9],Potency [10],outcome [11],outcome [12],outcome [13],Potency [14],outcome [15],Potency [16],Potency [17],Potency [18],Potency [19],outcome [20]
Cc1ccc(C(=O)O)o1,inactive,inactive,inactive,inactive,inactive,inactive,inactive,inactive,inactive,inactive,inactive,inactive,inactive,inactive,inactive,inactive,inactive,,,
O=C(O)c1ccc([N+](=O)[O-])cc1,,,inactive,inactive,inactive,inactive,inactive,,inactive,inactive,inactive,inactive,inactive,inactive,inactive,inactive,inactive,inactive,inactive,inactive
CCc1ccccc1O,,,inactive,inactive,inactive,inactive,inactive,,inactive,inactive,inactive,inactive,inactive,inactive,inactive,inactive,inactive,,,
O=[N+]([O-])c1cc(N(CCO)CCO)ccc1NCCO,,,,inactive,,inactive,inactive,inactive,inactive,inactive,inactive,inactive,inactive,inactive,inactive,,,inactive,,inactive
Nc1c(S(=O)(=O)O)cc(Br)c2c1C(=O)c1ccccc1C2=O,,,30.6 µM (active),inactive,inactive,inactive,inactive,,inactive,inactive,inactive,inactive,inactive,inactive,inactive,,,,,
O=Nc1ccc(O)cc1,inactive,inactive,inactive,inactive,inactive,inactive,inactive,inactive,inactive,inactive,inactive,inactive,inactive,inactive,inactive,inactive,inactive,,,inactive
CC1=C(/C=C/C(C)=C/C=C/C(C)=C/CO)C(C)(C)CCC1,,inactive,inactive,inactive,inactive,inactive,inactive,inactive,inactive,inactive,inactive,inactive,inactive,inactive,inactive,,,,,inactive
CCCCCCC(C)(C)S,inactive,,inactive,inactive,inactive,inactive,inactive,inactive,inactive,inactive,inactive,inactive,inactive,inactive,inactive,inactive,inactive,,,inactive
O=S(=O)(O)c1cc(S(=O)(=O)O)c2c(N=Nc3ccccc3)c(O)ccc2c1,,,48.8 µM (active) and 61.1 µM (active),inactive,,inactive,inactive,inactive,inactive,inactive,inactive,inactive,inactive,inactive,inactive,inactive,inactive,inactive,,
ClC1=C(Cl)C(Cl)(Cl)C(Cl)=C1Cl,inactive,13.8 µM (active),6.9 µM (active) and 15.4 µM (active),inactive,inactive,inactive,inactive,,inactive,inactive,inactive,inactive,inactive,inactive,inactive,inactive,13.8 µM (active),,,
CCCCCC/C=C/CCCCCCCC(=O)O,,inactive,inactive,inactive,inactive,inactive,inactive,,inactive,inactive,inactive,inactive,inactive,inactive,inactive,inactive,inactive,,,inactive
CCCCCCCCCCCCOCC1CO1 (configuration not stated),inactive,inactive,inactive,inactive,inactive,inactive,inactive,inactive,inactive,inactive,inactive,inactive,inactive,inactive,inactive,inactive,inactive,,inactive,inactive
O=c1c(-c2ccc(O)cc2)coc2cc(O)ccc12,,,inactive,,,inactive,inactive,,inactive,inactive,inactive,inactive,inactive,inactive,inactive,inactive,,inactive,,
CCCCC(CC)COC(C)=O (configuration not stated),,,inactive,inactive,,inactive,inactive,inactive,inactive,inactive,inactive,inactive,inactive,inactive,inactive,inactive,inactive,,inactive,inactive
CCOC(=O)C1OC1c1ccccc1 (configuration not stated),,inactive,inactive,inactive,inactive,inactive,inactive,inactive,inactive,inactive,inactive,inactive,inactive,inactive,inactive,inactive,inactive,,,inactive
C=C1CC[C@H](O)CC1=C/C=C1\CCC[C@]2(C)[C@@H]([C@H](C)/C=C/[C@H](C)C(C)C)CC[C@@H]12,,54 µM (active) and 68.6 µM (active),inactive,inactive,inactive,inactive,inactive,inactive,inactive,inactive,inactive,inactive,inactive,inactive,inactive,inactive,,,,inactive
Cc1cc(=O)[nH]c(C(C)C)n1,,,inactive,inactive,inactive,inactive,inactive,,inactive,inactive,inactive,inactive,inactive,inactive,inactive,inactive,inactive,inactive,inactive,inactive
